Inconclusive results are not listed. Active and inactive are the calls of the source. The call rests on the fitted dose curve; in most records, active means well fitted activation curve with a large enough effect; inconclusive means small, poorly fitted or top-dose-only effect; inactive means no such curve, though single readings can be large or run the other way.
What follows are molecules tested against Cellular tumor antigen p53 (Homo sapiens) (UniProt P04637) (assay: Primary qHTS for small molecule compounds that upregulate eGFP-tagged delta133p53alpha (in N-terminal) cells. (AID 2060322; further: nearly all actives have a fitted effect of over 75% in size;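 on activation: cells pre-induced with doxycycline then dosed without doxycycline; series mostly up to about 56 µM; 0% = DMSO vehicle and 100% = reference activator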)). Details: NCI-H358 eGFP-delta133p53alpha fluorescence, 24 h; activation: stronger effect = higher value.
Chain of Cellular tumor antigen p53 (Homo sapiens) (P04637 whole entry, looked up): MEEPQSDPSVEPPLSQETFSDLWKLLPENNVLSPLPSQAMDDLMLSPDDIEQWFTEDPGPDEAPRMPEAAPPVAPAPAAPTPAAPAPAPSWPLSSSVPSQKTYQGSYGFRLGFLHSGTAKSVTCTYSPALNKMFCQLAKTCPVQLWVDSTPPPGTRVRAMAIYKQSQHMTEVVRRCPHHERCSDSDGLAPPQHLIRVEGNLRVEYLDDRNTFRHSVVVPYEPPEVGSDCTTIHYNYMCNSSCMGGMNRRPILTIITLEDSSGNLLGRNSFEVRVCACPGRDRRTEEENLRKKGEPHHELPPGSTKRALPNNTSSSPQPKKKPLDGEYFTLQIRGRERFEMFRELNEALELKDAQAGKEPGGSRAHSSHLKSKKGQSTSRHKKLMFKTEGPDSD
Summary of the method: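 NCI-H358 cells pre-induced 24 h with 10 ng/ml doxycycline for eGFP-delta133p53alpha, plated dox-free and exposed 24 h at 37C to titrated compounds. Fixed, Hoechst-stained; gated GFP peak intensity by laser scanning cytometry, normalized to DMSO (0%) and 57.5 uM 5-azacytidine (100%).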
CC1(C)[C@@H](O)CC[C@]2(C)[C@H]3CC=C4[C@@H]5C[C@](C)(C(=O)O)CC[C@]5(C)CC[C@@]4(C)[C@]3(C)CC[C@@H]12 was tested, and the activation was 7% (inactive). CC(=O)OC[C@]12[C@H](OC(C)=O)[C@H](OC(=O)c3ccccc3)[C@@H]3[C@@H](OC(C)=O)[C@]1(OC3(C)C)[C@H](C)C[C@H](OC(C)=O)[C@@H]2OC(=O)c1ccccc1 was tested, and the activation was 3.05% (inactive). In the case of C=CC(C)(O)CC/C=C(\C)C(=O)OC1CC2(C(=O)O)CCC3(C)C(=CCC4C5(C)CCC(OC6OC(COC7OCC(O)C(O)C7O)C(O)C(OC7OCC(O)C(O)C7O)C6OC6OC(CO)C(O)C(O)C6OC6OCC(O)C(O)C6O)C(C)(C)C5CCC43C)C2CC1(C)C (stereo unspecified), the activation is reported as -7.14% (inactive). With O=C(/C=C/c1ccc(O)cc1)OC[C@H]1O[C@@H](O/C(=C\c2ccccc2)C(=O)O)[C@H](O)[C@@H](O)[C@@H]1O the activation was -2.29% (inactive). With COc1cc(-c2cc(-c3cccc(O)c3)cnc2N)cc(OC)c1OC the Potency was 16.9 µM (active). In the case of COc1ccc(CCO[C@@H]2O[C@H](CO[C@@H]3OC[C@H](O)[C@H](O)[C@H]3O)[C@@H](O)[C@H](O)[C@H]2O)cc1, the activation is reported as -20.6% (inactive). With C=C1CC2[C@]3(C)C(=C(O)C(=O)[C@@]2(C)[C@]2(C(=O)OC)C(=O)C(C)OC(=O)[C@@]12C)C(C)(C)C(=O)CC3O (stereo partly specified) the activation was 18.3% (inactive). For C=C1/C(=C/C=C2\CCC[C@]3(C)[C@@H]([C@H](C)CC[C@@H](O)C(C)(C)O)CC[C@@H]23)C[C@@H](O)C[C@@H]1O, the activation was 10.3% (inactive). COc1cc2c(c(OC)c1O)C(c1ccc(O)cc1)C1C(=O)OC3C(COC(=O)C1=C2)OC(CO)(OC1OC(COC(=O)/C=C/c2ccc(OC4OC(C)C(O)C(O)C4O)cc2)C(O)C(O)C1O)C3O (stereo unspecified) was tested, and the activation was 23.2% (inactive). In the case of COc1cc(/C=C/C(=O)O[C@@H]2C[C@](O)(C(=O)O)C[C@@H](O)[C@H]2O)ccc1O, the activation is reported as 3.57% (inactive). CCCO[C@@H]1O[C@H](CO)[C@@H](O)[C@H](O)[C@H]1O[C@@H]1OC[C@@H](O)[C@H](O)[C@H]1O was tested, and the activation was -15.3% (inactive). In the case of CC1=CC(=O)CC(C)(CO)C1(O)/C=C/C(C)O[C@@H]1O[C@H](CO)[C@@H](O)[C@H](O)[C@H]1O (stereo partly specified), the activation is reported as -9.82% (inactive). In the case of C=CC(C)(O)CCC1C(C)(O)CCC2C(C)(C)CCCC21C (stereo unspecified), the activation is reported as 9.82% (inactive). With Cc1ccc(Cc2c(C)nc3nc(SCC(=O)NCCN4CCNCC4)nn3c2C)cc1 the activation was -9.67% (inactive). COc1cc2c(c(OC)c1CC=C(C)C)C[C@H](c1ccc(O)cc1O)CO2 was tested, and the activation was 12.5% (inactive). For CC1(C)CC[C@]2(C(=O)O[C@@H]3O[C@H](CO)[C@@H](O)[C@H](O)[C@H]3O)CC[C@]3(C)C(=CCC4[C@@]5(C)C[C@@H](O)[C@H](O)[C@](C)(C(=O)O)C5CC[C@]43C)C2C1O (stereo partly specified), the activation was -2.68% (inactive).

Source: PubChem BioAssay (NCATS)
Potency means the concentration at half of the fitted maximal effect.
